# Experimental data: PubChem BioAssay
# Active and inactive are the calls of the source.
# What was measured:
# [1] = tested on: PRMT1 (protein arginine N-methyltransferase 1); experiment: small molecules binding arginine methyltransferase PRMT1 – biochemical, small-molecule microarray, 635 nm fluorescence, primary screen (AID 1088); conditions: higher = more signal;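 also: binding of Prmt1 protein to compounds spotted on small-molecule microarray slides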
# [2] = growth effects on S. cerevisiae YJM789 – YJM789 clinical isolate, OD600, 24 h, basal, primary screen (AID 1089); conditions: higher = more signal, called active from +8 up or from −8 down;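 also: growth of clinical yeast isolate S. cerevisiae YJM 789 seeded 1000 cells per well; test concentration not given here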
# [3] = S. pombe growth modifiers, basal conditions – strain 972, OD600, 24 h, no modulator, primary screen (AID 1090);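 also: basal condition with compound alone and no growth modifier present; test concentration not given here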; conditions: S. pombe 972 growth, higher = more signal, called active from +8 up or from −8 down
# [4] = budding yeast growth modifiers under rapamycin – strain BY4716, OD600, 96 h, primary screen (AID 1091); also: test concentration not given here; conditions: S. cerevisiae BY4716 + rapamycin, higher = more signal, called active from +8 up or from −8 down
# [5] = biological target: Torsin-1A-interacting protein 2 (Homo sapiens) (UniProt Q8NFQ8); experiment: small molecules binding lysate-expressed LULL1 – cell lysate, human LULL1 lysate, 635/667 nm fluorescence, primary screen (AID 1092); conditions: small-molecule microarray, hLULL1 lysate binding, 635 nm fluorescence; higher = more signal;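 also: probe is lysate of COS7 cells overexpressing human LULL1; score merges per-feature 667 nm fluorescence with signal-to-noise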
# Sequence of Torsin-1A-interacting protein 2 (Homo sapiens) (Q8NFQ8 whole entry, looked up): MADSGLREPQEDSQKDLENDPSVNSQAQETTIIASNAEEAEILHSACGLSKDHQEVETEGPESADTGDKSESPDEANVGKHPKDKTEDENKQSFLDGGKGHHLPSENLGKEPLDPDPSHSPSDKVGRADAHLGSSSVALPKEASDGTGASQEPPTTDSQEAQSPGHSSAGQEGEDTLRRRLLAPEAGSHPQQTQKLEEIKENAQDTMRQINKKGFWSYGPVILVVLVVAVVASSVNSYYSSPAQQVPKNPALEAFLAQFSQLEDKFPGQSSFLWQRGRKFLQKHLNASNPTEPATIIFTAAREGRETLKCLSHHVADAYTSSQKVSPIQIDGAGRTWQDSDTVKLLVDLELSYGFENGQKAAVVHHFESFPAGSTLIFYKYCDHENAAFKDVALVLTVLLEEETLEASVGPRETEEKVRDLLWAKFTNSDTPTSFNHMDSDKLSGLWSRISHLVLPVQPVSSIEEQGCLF
# [6] = optical density change of DRC41 E. coli – strain DRC41, OD650, 24 h, E. coli filamentation project, primary screen (AID 1093);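 also: MC1000 strain lacking acrAB efflux and sulA so SOS filamentation is blocked; test concentration not given here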; conditions: E. coli DRC41 growth, higher = more signal, called active from +8 up or from −8 down
# [7] = probe aLefty2 binding to arrayed compounds – biochemical, biotinylated probe, 635/667 nm fluorescence, primary screen (AID 1094); conditions: small-molecule microarray, higher = more signal;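 also: score merges spot fluorescence near 667 nm with spot signal-to-noise ratio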
# [8] = tested on: Noggin (protein binding on small-molecule microarray); experiment: small molecules binding Noggin protein – biochemical, 635/667 nm fluorescence, primary screen (AID 1095); conditions: 635 nm fluorescence, higher = more signal;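 also: score merges 667 nm feature fluorescence with signal to noise over triplicate slides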
# [9] = biological target: Neurogenic locus notch homolog protein 3 (Homo sapiens) (UniProt Q9UM47); experiment: small molecules binding NOTCH3 protein – biochemical, 635/667 nm fluorescence, primary screen (AID 1096); conditions: small-molecule microarray, 635 nm fluorescence, higher = more signal
# Sequence of Neurogenic locus notch homolog protein 3 (Homo sapiens) (Q9UM47 whole entry, looked up): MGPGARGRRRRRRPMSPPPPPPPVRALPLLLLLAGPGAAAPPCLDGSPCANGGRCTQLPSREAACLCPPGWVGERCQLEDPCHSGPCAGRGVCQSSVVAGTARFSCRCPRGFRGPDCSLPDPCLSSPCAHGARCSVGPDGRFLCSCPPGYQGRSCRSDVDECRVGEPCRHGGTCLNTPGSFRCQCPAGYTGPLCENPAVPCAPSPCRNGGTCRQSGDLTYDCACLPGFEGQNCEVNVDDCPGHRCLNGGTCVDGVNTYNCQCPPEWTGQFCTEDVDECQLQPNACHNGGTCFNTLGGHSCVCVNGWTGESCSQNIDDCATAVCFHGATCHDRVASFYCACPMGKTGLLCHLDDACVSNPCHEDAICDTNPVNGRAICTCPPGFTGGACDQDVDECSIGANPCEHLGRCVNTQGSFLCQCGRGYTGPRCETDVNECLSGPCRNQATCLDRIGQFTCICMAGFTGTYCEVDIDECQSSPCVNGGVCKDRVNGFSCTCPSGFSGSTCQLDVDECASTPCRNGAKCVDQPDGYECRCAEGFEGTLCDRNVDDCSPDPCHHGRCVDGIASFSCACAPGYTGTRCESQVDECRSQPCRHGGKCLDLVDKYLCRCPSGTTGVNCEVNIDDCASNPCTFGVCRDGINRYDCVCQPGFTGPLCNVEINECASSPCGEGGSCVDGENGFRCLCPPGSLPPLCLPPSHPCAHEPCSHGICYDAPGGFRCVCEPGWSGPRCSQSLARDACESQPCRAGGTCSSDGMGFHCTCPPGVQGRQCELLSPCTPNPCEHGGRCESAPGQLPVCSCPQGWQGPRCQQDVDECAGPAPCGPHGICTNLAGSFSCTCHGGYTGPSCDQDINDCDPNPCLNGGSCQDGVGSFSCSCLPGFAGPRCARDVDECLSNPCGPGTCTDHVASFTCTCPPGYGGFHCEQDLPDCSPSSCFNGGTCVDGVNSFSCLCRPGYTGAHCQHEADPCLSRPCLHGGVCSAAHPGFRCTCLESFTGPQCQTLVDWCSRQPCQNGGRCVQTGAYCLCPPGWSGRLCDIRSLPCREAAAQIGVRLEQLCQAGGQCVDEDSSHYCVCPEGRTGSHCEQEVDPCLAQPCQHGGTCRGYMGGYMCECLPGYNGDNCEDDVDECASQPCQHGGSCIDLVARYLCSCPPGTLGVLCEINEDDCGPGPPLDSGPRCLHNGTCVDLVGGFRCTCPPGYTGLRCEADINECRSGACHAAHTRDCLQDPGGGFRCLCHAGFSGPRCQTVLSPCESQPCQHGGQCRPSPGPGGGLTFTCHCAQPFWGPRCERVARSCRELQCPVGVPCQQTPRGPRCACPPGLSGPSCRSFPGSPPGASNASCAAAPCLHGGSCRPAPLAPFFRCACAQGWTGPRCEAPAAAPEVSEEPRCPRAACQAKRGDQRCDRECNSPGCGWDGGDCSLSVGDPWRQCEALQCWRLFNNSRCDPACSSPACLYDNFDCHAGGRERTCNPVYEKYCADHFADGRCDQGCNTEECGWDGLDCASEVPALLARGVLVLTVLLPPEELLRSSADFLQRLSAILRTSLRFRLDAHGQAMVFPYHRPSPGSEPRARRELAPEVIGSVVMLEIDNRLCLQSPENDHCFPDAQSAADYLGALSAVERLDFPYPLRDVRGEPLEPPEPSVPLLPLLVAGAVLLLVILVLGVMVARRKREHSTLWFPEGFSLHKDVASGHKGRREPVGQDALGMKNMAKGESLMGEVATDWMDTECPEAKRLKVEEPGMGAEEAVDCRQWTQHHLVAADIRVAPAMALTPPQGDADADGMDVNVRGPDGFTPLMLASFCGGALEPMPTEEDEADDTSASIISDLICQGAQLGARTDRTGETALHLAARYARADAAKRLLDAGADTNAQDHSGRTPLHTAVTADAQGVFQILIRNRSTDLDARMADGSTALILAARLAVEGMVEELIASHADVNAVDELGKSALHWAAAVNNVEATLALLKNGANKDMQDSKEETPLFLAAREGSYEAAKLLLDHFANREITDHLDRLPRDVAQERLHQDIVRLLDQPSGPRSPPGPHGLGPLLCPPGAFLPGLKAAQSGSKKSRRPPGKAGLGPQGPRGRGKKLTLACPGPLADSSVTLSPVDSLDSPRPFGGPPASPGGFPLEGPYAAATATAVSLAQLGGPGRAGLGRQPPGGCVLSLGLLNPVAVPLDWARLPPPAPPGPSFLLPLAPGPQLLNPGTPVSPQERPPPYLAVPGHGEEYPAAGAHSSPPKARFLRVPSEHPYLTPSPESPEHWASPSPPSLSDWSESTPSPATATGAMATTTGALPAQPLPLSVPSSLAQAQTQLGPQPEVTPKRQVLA
# [10] = probe aEGFR binding to arrayed compounds – biochemical, biotinylated probe, 635/667 nm fluorescence, primary screen (AID 1097); conditions: small-molecule microarray, higher = more signal;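 also: probe is a biotinylated anti-EGFR antibody binding compounds printed on slides; score combines fluorescence near 667 nm and signal to noise of each spot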
# [11] = tested on: Plasmodium falciparum Sir2 (PF13_0152, Sir2A); experiment: Plasmodium falciparum Sir2A binding compounds – biochemical, small-molecule microarray, 635 nm fluorescence, primary screen (AID 1098); conditions: fluorescence 635 nm, higher = more signal;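 also: score merges spot fluorescence intensity with its signal-to-noise ratio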
# [12] = probe aDKK1 binding to arrayed compounds – biochemical, biotinylated probe, 635/667 nm fluorescence, primary screen (AID 1099); conditions: small-molecule microarray, higher = more signal;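 also: score merges 667nm spot fluorescence with signal to noise across triplicate slides; reference of the scale not given here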
# [13] = probe aCHRDL2 binding to arrayed compounds – biochemical, biotinylated probe, 635/667 nm fluorescence, primary screen (AID 1100); conditions: small-molecule microarray, higher = more signal
# [14] = change in splice reporter luminescence, either direction, cell-based, HEK293, spliceosome inhibition project, primary screen (AID 1101); conditions: HEK293 splicing luciferase reporter, 24 h, higher = more signal, called active from +8 up or from −8 down;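 also: HEK293 cells carrying a splicing-competent luciferase reporter gene; test concentration not given here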
# [15] = biological target: Fibroblast growth factor 10 (Homo sapiens) (UniProt O15520); experiment: compounds binding fibroblast growth factor 10 – biochemical, small-molecule microarray, 635 nm fluorescence, primary screen (AID 1102); conditions: FGF10 binding, fluorescence 635 nm, higher = more signal
# Sequence of Fibroblast growth factor 10 (Homo sapiens) (O15520 whole entry, looked up): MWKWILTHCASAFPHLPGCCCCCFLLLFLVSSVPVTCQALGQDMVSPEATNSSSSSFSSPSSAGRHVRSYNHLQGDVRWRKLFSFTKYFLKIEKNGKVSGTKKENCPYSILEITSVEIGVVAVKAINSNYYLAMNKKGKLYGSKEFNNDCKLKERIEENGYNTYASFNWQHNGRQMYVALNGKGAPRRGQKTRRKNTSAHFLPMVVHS
# [16] = tested on: glycogen synthase kinase-3 (GSK3A per assay name; protocol says GSK3B); experiment: compounds binding glycogen synthase kinase-3 – biochemical, small-molecule microarray, 635 nm fluorescence, GSK3A, primary screen (AID 1103); conditions: fluorescence 635 nm, higher = more signal; also: the record names both GSK3A and GSK3B
# [17] = biological target: Epidermal growth factor receptor (Homo sapiens) (UniProt P00533); experiment: compounds binding epidermal growth factor receptor – biochemical, small-molecule microarray, 635 nm fluorescence, primary screen (AID 1104); conditions: EGFR binding, higher = more signal;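 also: score merges 667 nm emission intensity with spot signal to noise over triplicate slides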
# Sequence of Epidermal growth factor receptor (Homo sapiens) (P00533 whole entry, looked up): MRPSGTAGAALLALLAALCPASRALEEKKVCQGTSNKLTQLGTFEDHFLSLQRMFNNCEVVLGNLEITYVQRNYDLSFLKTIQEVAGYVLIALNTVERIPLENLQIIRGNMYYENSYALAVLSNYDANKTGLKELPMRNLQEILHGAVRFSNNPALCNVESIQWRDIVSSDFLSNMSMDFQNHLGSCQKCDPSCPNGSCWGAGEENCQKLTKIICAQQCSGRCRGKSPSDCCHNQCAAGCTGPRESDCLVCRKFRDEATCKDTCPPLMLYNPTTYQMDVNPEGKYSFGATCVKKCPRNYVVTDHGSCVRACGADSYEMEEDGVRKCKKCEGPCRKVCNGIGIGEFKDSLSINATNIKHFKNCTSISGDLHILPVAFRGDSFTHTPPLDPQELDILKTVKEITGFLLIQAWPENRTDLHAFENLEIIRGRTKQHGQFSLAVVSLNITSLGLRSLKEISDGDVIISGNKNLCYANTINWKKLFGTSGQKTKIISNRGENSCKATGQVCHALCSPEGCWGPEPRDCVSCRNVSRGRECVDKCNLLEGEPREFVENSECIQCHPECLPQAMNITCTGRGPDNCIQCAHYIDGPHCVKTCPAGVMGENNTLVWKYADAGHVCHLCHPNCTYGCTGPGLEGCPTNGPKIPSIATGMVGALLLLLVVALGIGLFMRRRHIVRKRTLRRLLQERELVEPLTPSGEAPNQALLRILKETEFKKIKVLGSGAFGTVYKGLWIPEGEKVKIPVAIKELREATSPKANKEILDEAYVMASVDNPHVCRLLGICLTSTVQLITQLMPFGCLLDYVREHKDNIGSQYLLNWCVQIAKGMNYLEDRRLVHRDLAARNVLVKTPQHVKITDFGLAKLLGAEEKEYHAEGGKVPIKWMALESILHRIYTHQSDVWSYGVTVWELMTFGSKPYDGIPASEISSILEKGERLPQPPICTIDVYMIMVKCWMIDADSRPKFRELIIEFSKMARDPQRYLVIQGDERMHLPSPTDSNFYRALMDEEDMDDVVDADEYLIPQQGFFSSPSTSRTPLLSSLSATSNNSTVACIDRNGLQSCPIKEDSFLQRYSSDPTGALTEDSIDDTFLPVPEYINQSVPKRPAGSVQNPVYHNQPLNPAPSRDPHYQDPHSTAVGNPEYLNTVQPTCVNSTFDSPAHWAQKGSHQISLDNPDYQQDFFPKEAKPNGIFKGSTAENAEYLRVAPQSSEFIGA
# [18] = biological target: Follistatin-related protein 3 (Homo sapiens) (UniProt O95633); experiment: compounds binding follistatin-related protein 3 – biochemical, small-molecule microarray, 635 nm fluorescence, primary screen (AID 1105); conditions: FSTL3 binding, higher = more signal;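 also: score merges emission near 667 nm and signal to noise per printed spot across three slides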
# Sequence of Follistatin-related protein 3 (Homo sapiens) (O95633 whole entry, looked up): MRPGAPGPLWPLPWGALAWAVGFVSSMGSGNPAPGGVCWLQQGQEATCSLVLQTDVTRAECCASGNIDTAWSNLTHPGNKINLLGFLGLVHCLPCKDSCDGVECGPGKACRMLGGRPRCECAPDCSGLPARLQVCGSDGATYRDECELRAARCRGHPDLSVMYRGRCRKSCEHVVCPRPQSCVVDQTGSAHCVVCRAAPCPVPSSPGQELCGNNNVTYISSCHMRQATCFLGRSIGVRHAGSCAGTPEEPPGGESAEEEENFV
# [19] = biological target: Dickkopf-related protein 1 (Homo sapiens) (UniProt O94907); experiment: small molecules binding DKK1 protein – biochemical, small-molecule microarray, 635 nm fluorescence scan, primary screen (AID 1106); conditions: higher = more signal;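 also: score merges emission near 667 nm with signal to noise over three replicate slides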
# Sequence of Dickkopf-related protein 1 (Homo sapiens) (O94907 whole entry, looked up): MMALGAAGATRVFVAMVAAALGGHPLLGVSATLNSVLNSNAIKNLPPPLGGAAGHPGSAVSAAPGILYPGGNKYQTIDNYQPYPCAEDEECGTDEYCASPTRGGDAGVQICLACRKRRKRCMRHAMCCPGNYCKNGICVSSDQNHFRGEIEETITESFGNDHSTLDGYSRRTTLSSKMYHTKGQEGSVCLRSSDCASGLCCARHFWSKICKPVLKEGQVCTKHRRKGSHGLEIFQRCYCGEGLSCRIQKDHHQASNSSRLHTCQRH
# [20] = tested on: Inhibin beta A chain (activin A); experiment: small molecules binding activin A – biochemical, small-molecule microarray, 635 nm fluorescence scan, primary screen (AID 1107); conditions: INHBA, higher = more signal;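 also: mouse activin A protein probed at 4.33 µg/mL on printed slides; score merges bound-protein fluorescence near 667 nm with spot signal-to-noise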
structure (smiles),measurement,setting,value
O=C(O)[C@@H]1C[C@@H]2C(=O)N3CCC[C@H]3C(=O)N2[C@@H]1c1cccc(OCCO)c1,composite z-score,[1],1.53
same,z-score,[2],-0.386 (inactive)
same,z-score,[3],-1.98 (inactive)
same,z-score,[4],-0.533 (inactive)
same,composite z-score,[5],4.25
same,z-score,[6],1.14 (inactive)
same,composite z-score,[7],1.49
same,composite z-score,[8],1.95
same,composite z-score,[9],1.07
same,composite z-score,[10],1.27
same,composite z-score,[11],2.07
same,composite z-score,[12],2.67
same,composite z-score,[13],1.72
same,z-score,[14],0.0627 (inactive)
same,composite z-score,[15],1.36
same,composite z-score,[16],1.44
same,composite z-score,[17],1.41
same,composite z-score,[18],1.54
same,composite z-score,[19],1.9
same,composite z-score,[20],1.98
CN1C(=O)C2C=CC(C(O)c3ccc(I)cc3)N(Nc3ccccc3)C2C1=O (stereo not given),composite z-score,[1],1.27
same,z-score,[2],-0.228 (inactive)
same,z-score,[3],-0.504 (inactive)
same,z-score,[4],0.768 (inactive)
same,composite z-score,[5],2.99
same,z-score,[6],-1.78 (inactive)
same,composite z-score,[7],0.107
same,composite z-score,[8],-0.111
same,composite z-score,[9],1.09
same,composite z-score,[10],0.0778
same,composite z-score,[11],1.23
same,composite z-score,[12],0.158
same,composite z-score,[13],0.926
same,z-score,[14],0.623 (inactive)
same,composite z-score,[15],1.16
same,composite z-score,[16],0.995
same,composite z-score,[17],0.271
same,composite z-score,[18],1.31
same,composite z-score,[19],-0.158
same,composite z-score,[20],0.966
C[C@@]12COC[C@]13C=C(Br)[C@H](C2)[C@@]1(CO1)C3=O,composite z-score,[1],-1.78
same,z-score,[2],-0.0556 (inactive)
same,z-score,[3],-2.25 (inactive)
same,z-score,[4],-0.0407 (inactive)
same,composite z-score,[5],-2.15
same,z-score,[6],-0.768 (inactive)
same,composite z-score,[7],-0.207
same,composite z-score,[8],-0.508
same,composite z-score,[9],-0.233
same,composite z-score,[10],-0.178
same,composite z-score,[11],-0.363
same,composite z-score,[12],-0.101
same,composite z-score,[13],0.262
same,z-score,[14],-0.374 (inactive)
same,composite z-score,[15],-0.732
same,composite z-score,[16],-1.02
same,composite z-score,[17],-0.886
same,composite z-score,[18],-0.449
same,composite z-score,[19],-0.614
same,composite z-score,[20],0.701
CCOC(=O)C[C@H]1[C@H](OC(=O)c2ccc(-c3ccccc3)cc2)[C@@H](NC(=O)Cc2ccc(OC)cc2)c2cc(OCCCO)ccc2N1C(=O)Cc1ccc(OC)cc1,composite z-score,[1],0.287
same,z-score,[2],1.09 (inactive)
same,z-score,[3],-0.231 (inactive)
same,z-score,[4],1.63 (inactive)
same,composite z-score,[5],1.55
same,z-score,[6],1.3 (inactive)
same,composite z-score,[7],-0.0769
same,composite z-score,[8],-0.542
same,composite z-score,[9],-0.0636
same,composite z-score,[10],-0.094
same,composite z-score,[11],0.064
same,composite z-score,[12],0.288
same,composite z-score,[13],0.723
same,z-score,[14],-0.0344 (inactive)
same,composite z-score,[15],0.244
same,composite z-score,[16],-0.602
same,composite z-score,[17],0.0599
same,composite z-score,[18],-0.0955
same,composite z-score,[19],-0.276
same,composite z-score,[20],0.38
Cc1ccc(F)cc1S(=O)(=O)N[C@@H]1CCN(Cc2cccc3[nH]ccc23)C1,composite z-score,[1],0.317
same,z-score,[2],0.84 (inactive)
same,z-score,[3],-1.02 (inactive)
same,z-score,[4],-0.639 (inactive)
same,composite z-score,[5],-0.466
same,z-score,[6],-0.833 (inactive)
same,composite z-score,[7],-0.0728
same,composite z-score,[8],0.586
same,composite z-score,[9],0.56
same,composite z-score,[10],0.137
same,composite z-score,[11],0.245
same,composite z-score,[12],-0.374
same,composite z-score,[13],-0.518
same,z-score,[14],-0.44 (inactive)
same,composite z-score,[15],0.67
same,composite z-score,[16],0.67
same,composite z-score,[17],0.719
same,composite z-score,[18],1.36
same,composite z-score,[19],0.236
same,composite z-score,[20],0.741
CN(C)C(=O)[C@@]1(Cc2ccccc2N=[N+]=[N-])N=C(c2ccc(OCCCO)cc2)O[C@H]1c1ccccc1,composite z-score,[1],1.57
same,z-score,[2],0.687 (inactive)
same,z-score,[3],-4.17 (inactive)
same,z-score,[4],1.23 (inactive)
same,composite z-score,[5],3.38
same,z-score,[6],0.1 (inactive)
same,composite z-score,[7],0.58
same,composite z-score,[8],-0.125
same,composite z-score,[9],1.12
same,composite z-score,[10],0.35
same,composite z-score,[11],1.36
same,composite z-score,[12],0.605
same,composite z-score,[13],1.35
same,z-score,[14],0.22 (inactive)
same,composite z-score,[15],0.607
same,composite z-score,[16],1.22
same,composite z-score,[17],-0.103
same,composite z-score,[18],0.465
same,composite z-score,[19],-0.217
same,composite z-score,[20],0.787
CO[C@H]1O[C@H](CO)[C@@H](OC(=O)CCc2ccccc2)[C@H](OC(=O)c2cc3ccccc3[nH]2)[C@H]1OC(=O)c1cc2ccccc2[nH]1,composite z-score,[1],1.38
same,z-score,[2],-0.583 (inactive)
same,z-score,[3],-0.0932 (inactive)
same,z-score,[4],20 (active)
same,composite z-score,[5],2.74
same,z-score,[6],1.5 (inactive)
same,composite z-score,[7],-0.0468
same,composite z-score,[8],0.565
same,composite z-score,[9],1.07
same,composite z-score,[10],-0.0662
same,composite z-score,[11],0.757
same,composite z-score,[12],-0.118
same,composite z-score,[13],-0.0052
same,z-score,[14],-0.766 (inactive)
same,composite z-score,[15],1.27
same,composite z-score,[16],0.828
same,composite z-score,[17],0.543
same,composite z-score,[18],0.847
same,composite z-score,[19],0.777
same,composite z-score,[20],-0.108
COc1ccc(C#Cc2ccc3c(c2)[C@]2(C(=O)N3)[C@H](C(=O)N3CCCCCCC3)[C@H]3C(=O)O[C@H](c4ccccc4)[C@H](c4ccccc4)N3[C@@H]2c2ccc(O)cc2)cc1,composite z-score,[1],1.56
same,z-score,[2],-0.0118 (inactive)
same,z-score,[3],0.0345 (inactive)
same,z-score,[4],0.595 (inactive)
same,composite z-score,[5],3.12
same,z-score,[6],0.209 (inactive)
same,composite z-score,[7],1
same,composite z-score,[8],0.719
same,composite z-score,[9],1.1
same,composite z-score,[10],0.426
same,composite z-score,[11],1.57
same,composite z-score,[12],1.36
same,composite z-score,[13],0.696
same,z-score,[14],-0.547 (inactive)
same,composite z-score,[15],0.684
same,composite z-score,[16],1.16
same,composite z-score,[17],0.427
same,composite z-score,[18],1.2
same,composite z-score,[19],0.608
same,composite z-score,[20],0.85
CC=CC(O)C1C=CC2C(=O)NC(=O)C2N1Nc1ccccn1 (stereo not given),composite z-score,[1],1.36
same,z-score,[2],0.43 (inactive)
same,z-score,[3],1.99 (inactive)
same,z-score,[4],0.544 (inactive)
same,composite z-score,[5],0.871
same,z-score,[6],-0.565 (inactive)
same,composite z-score,[7],0.0261
same,composite z-score,[8],0.26
same,composite z-score,[9],0.542
same,composite z-score,[10],-0.257
same,composite z-score,[11],0.733
same,composite z-score,[12],-0.0419
same,composite z-score,[13],-0.185
same,z-score,[14],1.12 (inactive)
same,composite z-score,[15],0.22
same,composite z-score,[16],0.717
same,composite z-score,[17],0.673
same,composite z-score,[18],0.6
same,composite z-score,[19],0.697
same,composite z-score,[20],1.25
COCCCNC(=O)[C@@]1(c2ccc([N+](=O)[O-])cc2)CC(=O)N(CC23CC4CC(CC(C4)C2)C3)[C@@H]1c1ccc(CO)cc1I,composite z-score,[1],1.3
same,z-score,[2],1.01 (inactive)
same,z-score,[3],1.08 (inactive)
same,z-score,[4],4.92 (inactive)
same,composite z-score,[5],1.75
same,z-score,[6],-0.254 (inactive)
same,composite z-score,[7],0.0283
same,composite z-score,[8],0.26
same,composite z-score,[9],0.341
same,composite z-score,[10],-0.183
same,composite z-score,[11],1.02
same,composite z-score,[12],0.541
same,composite z-score,[13],0.847
same,z-score,[14],3.68 (inactive)
same,composite z-score,[15],-0.0432
same,composite z-score,[16],-0.115
same,composite z-score,[17],-0.392
same,composite z-score,[18],-0.36
same,composite z-score,[19],-0.15
same,composite z-score,[20],0.126
